Results: PubChem BioAssay (Tox21)
Calls of active or inactive are those of the source. Calls follow the shape of the dose curve; as a rule, active = well fitted curve in the direction sought with a large enough effect in the repeat runs; inconclusive = weak or mixed curves; inactive = flat fitted curve, though single readings scatter.
% is scaled to controls: 0 for no effect and ±100 for the full control effect.

Experiment: qHTS assay to test for compound auto fluorescence at 590 nm (red) in HepG2 cells (AID 720674)
Details: HepG2 autofluorescence, red 540/590 nm, 1 h; series mostly up to 91.3 µM
Description: U.S. Tox21 Program National Center for Advancing Translational Sciences [NCATS] NIH Chemical Genomics Center [NCGC] U.S. Environmental Protection Agency [EPA] National Institutes of Environmental Health Sciences [NIEHS] National Toxicology Program [NTP] U.S. Food and Drug Administration [FDA] Tox21 Assay Overview: Compound auto fluorescence often interferes with screening of the compound library against various biological targets and signaling pathways. Some of these compounds may have fluorophoric properties. Such properties may interfere with the assay outputs resulting in false positives and/or negatives. To decrease such complications and ensure the compound activities are relevant in terms of biological response, the Tox21 10K compound library was screened for auto fluorescence. From the fluorophores used as reporter signals in our screening assays, the auto fluorescence equivalencies of compounds against three fluorophores have been evaluated: Triamterene, Fluorescein and Rose Bengal sodium for blue, green and red fluorescence, respectively. The fluorescence intensities were measured using Excitation/Emission wavelengths at 405/460nm, 485/535nm and 540/590nm for blue, green and red labels, respectively. This assay includes the red fluorescence data.
Tox21 Assay Protocol Summary: 2,000 HepG2 cells in 5 uL of culture medium (MEM containing 10% FBS) per well were dispensed into black wall/clear bottom 1536-well plates using a Multidrop Combi Dispenser (ThermoFisher Scientific, Waltham, MA). The assay plates were incubated overnight at 37 C to allow cell attachment to the well bottom, followed by the transfer of 23 nL compound or DMSO vehicle by a pintool work station (Kalypsys , San Diego, CA). After the assay plates were incubated for 1 hr at 37 C and 5% CO2, fluorescence intensities in the assay plates were measured by an Envision (PerkinElmer, Shelton, CT) plate reader using three labels for measuring blue, green and red fluorescence at […] 460, 535 and 590 nm respectively.
In the case of `C[Si](C)(C)O[Si](C)(C)O[Si](C)(C)C`, the outcome is reported as “inactive”.
With `O=C(O)c1cc(C(=O)O)c(C(=O)O)cc1C(=O)O` the outcome was “inactive”.
In the case of `CCCCCC1CCC(=O)O1` (stereo not given), the outcome is reported as “inactive”.
In the case of `C1=COCCC1`, the outcome is reported as “inactive”.
With `Nc1ncnc2c1ncn2[C@@H]1O[C@H](CO)[C@@H](O)[C@H]1O` the outcome was “inactive”.
For `NC(=O)c1cc[n+](CC2=C(C(=O)[O-])N3C(=O)[C@@H](NC(=O)Cc4cccs4)[C@H]3SC2)cc1`, the fluorescence, relative to Rose Bengal was -0.33% [at 18.6 µM] (inactive).
In the case of `O=C(N[C@@H](Cc1ccccc1)[C@@H](O)C(=O)N1C[C@@H](O)[C@@H](O)C1)c1cc2cc(Cl)ccc2[nH]1`, the outcome is reported as “inactive”.
In the case of `O=C(Cl)c1cc(Cl)cc(Cl)c1`, the outcome is reported as “inactive”.
In the case of `CC/C=C\CCO`, the outcome is reported as “inactive”.
In the case of `CCOc1cc(OCC)c(C(C)=O)cc1OCC`, the outcome is reported as “inactive”.
For `C=C[Si]1(C)O[Si](C)(C=C)O[Si](C)(C=C)O[Si](C)(C=C)O1` (stereo not given), the outcome was “inactive”.
With `CC(O)CN` (stereo not given) the outcome was “inactive”.
In the case of `CCCCOC(=O)C(C)Oc1ccc(Oc2ccc(C(F)(F)F)cn2)cc1` (stereo not given), the outcome is reported as “inactive”.
In the case of `CO[C@@H]1COCC[C@@H]1N[C@@H]1CC[C@@](C(=O)N2CCc3ncc(C(F)(F)F)cc3C2)(C(C)C)C1`, the outcome is reported as “inactive”.
For `CC(C)=CCCC(C)C=O` (stereo not given), the outcome was “inactive”.
With `CCCCCCCCCCCCSCCOCCO` the outcome was “inactive”.
For `CC(C)(O)C(=O)O`, the outcome was “inactive”.
With `O=C(O)c1ccncc1` the outcome was “inactive”.
For `CCn1nc(Cc2ccccc2)cc1C1CCN(C[C@H]2C[C@H](N(C)[C@@H](C(=O)O)C(C)C)C[C@@H]2c2cccc(F)c2)CC1`, the outcome was “inactive”.
In the case of `Cc1nc(C)c(C)nc1C`, the outcome is reported as “inactive”.
For `Cc1c(Cl)cccc1[N+](=O)[O-]`, the outcome was “inactive”.
With `FC(F)(Cl)C(F)(Cl)Cl` the outcome was “inactive”.
For `Cc1cc(N)n(-c2ccccc2)n1`, the outcome was “inactive”.
With `C=C[Si](OCC)(OCC)OCC` the outcome was “inactive”.
With `CC(CN=Cc1ccccc1O)N=Cc1ccccc1O` (stereo not given) the outcome was “inactive”.
In the case of `Cc1cc(C)n(CO)n1`, the outcome is reported as “inactive”.
For `Cc1cc(C)c(C)c(O)c1`, the outcome was “inactive”.
In the case of `C=CC(C)CCC=C(C)C` (stereo not given), the outcome is reported as “inactive”.
For `O=C1CCCN1CCO`, the outcome was “inactive”.
With `Cc1ccc(NC(=O)c2ccc(CN3CCN(C)CC3)cc2)cc1Nc1nccc(-c2cccnc2)n1` the outcome was “inactive”.
For `CCCCCCCCCC(C)C=O` (stereo not given), the outcome was “inactive”.
With `O=C(O)c1cc(C(=O)O)cc([N+](=O)[O-])c1` the outcome was “inactive”.
In the case of `CCCC(=O)OCCC(C)C`, the outcome is reported as “inactive”.
For `CCc1ccc(C(=O)C(C)CN2CCCCC2)cc1` (stereo not given), the outcome was “inactive”.
For `Cc1ccc(NC=O)c(C)c1`, the outcome was “inactive”.
With `CCOc1ccccc1O` the outcome was “inactive”.
In the case of `Cc1ccc(S(=O)(=O)NC(=O)NC2CCCC2)cc1`, the outcome is reported as “inactive”.
For `CCCCCCCCCCCC(=O)OCC`, the outcome was “inactive”.
For `C=CC(=O)OCCCCCCCCCC`, the outcome was “inactive”.
With `CCOc1ccc2c(c1)C(C)CC(C)(C)N2` (stereo not given) the outcome was “inactive”.
